Data: PubChem BioAssay (NCI)
Compounds without any hit were thinned out: in the full panel of roughly 83,000, 20% have a hit.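 Interpretation: 100, growth as untreated; towards 0, rising growth inhibition; 0, no net growth; 0 to -100, cell death. Compounds scoring below 10 were considered active.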 Unmarked numbers belong to inactive results. The source made the active and inactive calls.

Tests used:
Experiment in all cases: NCI-60 one-dose screen, 48 h (100 = growth as untreated, 0 = no growth, -100 = all killed)
Details in all cases: 10 µM unless noted
[1] = test system: NCI-H23 lung
[2] = test system: NCI-H226 lung
[3] = test system: NCI-H322M lung
[4] = test system: HOP-62 NSCLC
[5] = test system: NCI-H460 lung
[6] = test system: HOP-92 NSCLC
[7] = test system: NCI-H522 lung
[8] = test system: A549/ATCC NSCLC
[9] = test system: 786-0 renal
[10] = test system: COLO 205 colon

SMILES | growth [1] | growth [2] | growth [3] | growth [4] | growth [5] | growth [6] | growth [7] | growth [8] | growth [9] | growth [10]
COc1cccc(-c2nn(-c3ccccc3)cc2-c2ccnc(NCCCNC(=O)c3ccccc3)c2)c1 | 51.3% | 61.4% | 95.2% | 53.6% | 51.7% | 41.5% | 38.3% | 30.7% | 40.2% | 35.2%
Cc1ccc(S(=O)(=O)NCC[C@@H]2C[C@H]2c2cc3ccccc3s2)cc1 | 93.2% | 87.8% | 101% | 108% | 104% | 101% | 85.3% | 98.5% | 100% | 120%
CC(=O)O[C@]1(C(C)=O)CCC2C3C[C@H](C)C4=CC(=O)CC[C@]4(C)C3CC[C@@]21C (stereo not given in full) | 96.2% | 73.6% | 95.7% | 94.6% | 103% | 89.9% | 74.8% | 73.3% | 97.4% | 104%
OC(c1cccc(-n2ccc(C(F)(F)F)n2)c1)c1cnccc1NC1CCCCCC1 (stereo not given) | 53.1% | 67.3% | 6.47% (active) | 73.7% | -64.6% (active) | -5.13% (active) | 43.9% | 50.2% | 28.9% | -47.2% (active)
COc1ccc2[nH]c(O)c(/C=c3/cc4c(c(-c5ccc(F)c(OC)c5)n3)=Nc3ccccc3-4)c2c1 | 61.1% | 90.7% | 89.1% | 88.6% | -21.9% (active) | 57.5% | 67% | 52.8% | -59% (active) | 84.8%
CCCCN(CCCC)CC(C)(C)C(O)c1ccc(OC)c2ccccc12 (stereo not given) | -1.81% (active) | 51.7% | 44.9% | 73.7% | 39.1% | -9.57% (active) | 4.57% (active) | 63.5% | 58.4% | 71%
COC(=O)c1c2c(c[n+]([O-])c1C)C(=O)C=CC2=O | 60.4% | 98.1% | 110% | 104% | 98.4% | 70.8% | -69.9% (active) | 100% | 91.6% | 33.5%
Cc1ccc(Nc2nc(N)nc(CSCC(=O)NN)n2)cc1 | 98.8% | 97.8% | 100% | 101% | 107% | 95.6% | 96.7% | 107% | 100% | 110%
COc1cc(/C=C2\C(=O)ON=C2C)cc(OC)c1OC | 98.6% | 100% | 95.1% | 97% | 110% | 87.8% | 98.5% | 96.1% | 103% | 105%
Cc1ccc(NS(=O)(=O)c2ccc3c(c2)C2OCCC2C(c2ccc(C(=O)C(C)C)cc2)N3)cc1C (stereo not given) | 38.7% | 45.3% | 82.2% | 70.3% | 31.7% | 74% | 39.2% | 27.4% | 58.9% | 30.8%
COc1cccc(-c2nn(-c3ccccc3)cc2-c2ccnc(NCCNC(=O)Nc3ccc(Cl)c(Cl)c3)c2)c1 | 19.7% | 50.5% | 48.1% | 5.85% (active) | 2.74% (active) | -1.01% (active) | -14.9% (active) | -18.3% (active) | -41.1% (active) | -37.4% (active)
CCOC(=O)c1c(-c2ccc(Cl)cc2)c(C#N)c(=O)n(-c2ccccc2CC)c1N | 76.9% | 85.4% | 78.7% | 97.5% | 82.3% | 65.9% | 92% | 85% | 93.4% | 111%
CC1(C)CC[C@]2(C(=O)N3CCOCC3)CC[C@]3(C)C(=CC[C@@H]4[C@@]5(C)CC[C@H](OC(=O)c6cccnc6)C(C)(C)[C@@H]5CC[C@]43C)[C@@H]2C1 | 68.9% | 50.1% | 88.2% | 78.7% | 18.3% | 66.4% | 73.3% | 47.3% | 62.4% | 58.4%
c1coc(-c2c3ccc(=[N+]4CCCCC4)cc-3oc3cc(N4CCCCC4)ccc23)c1 | -84.6% (active) | -86.1% (active) | -85.1% (active) | -81.1% (active) | -71.5% (active) | -68.1% (active) | -86.4% (active) | -57.9% (active) | -93.2% (active) | -70.1% (active)
c1ccc(Nc2nc(-c3ccccn3)cs2)nc1 | 19.1% | -9.64% (active) | 27.1% | 16.4% | -9.3% (active) | 63.6% | 26.3% | 11.2% | -2.41% (active) | 11.5%
CC(CCc1ccc(Cl)c(Cl)c1)NCc1ccc(C(C)(C)C)cc1 (stereo not given) | 91.9% | 83.9% | 97.8% | 85.9% | 90.6% | 59.5% | 82.7% | 60.8% | 70.8% | -38.2% (active)
N=C1CCC(=N)c2c1c(O)c1ccccc1c2O | 82.3% | 87.3% | 93.1% | 103% | 173% | 88.7% | 91.6% | 95.2% | 113% | 114%
COc1ccc(-c2nc3sccn3c2-c2cc(-c3cc(OC)c(OC)c(OC)c3)on2)cc1 | 88.6% | 116% | 102% | 106% | 78.3% | -17.4% (active) | 87.9% | 104% | 96.6% | 94.2%
O=C1N=c2cc3c(cc2=C/C1=C/c1sc(=S)n(CCc2ccc(O)cc2)c1O)OCCO3 | 71.2% | 93.5% | 95.9% | 97% | 83.8% | 56.7% | 37.3% | 99.1% | 80.5% | 75.6%
COc1cccc(-c2nc3sccn3c2-c2ccnc(NCCNS(=O)(=O)c3ccc(C(F)(F)F)cc3)c2)c1 | 53.7% | 34.8% | 72.3% | 62% | 35.6% | 34.4% | 55.7% | 38.1% | 51.6% | 28.5%
COc1ccc(C(=O)COc2ccc(/C=C3\Oc4ccccc4C3=O)cc2)cc1 | 92.9% | 88% | 108% | 90.8% | 102% | 75.8% | 63% | 99% | 98.1% | 99.2%
NC(=S)N/N=C/Cc1ccccc1 | 99.6% | 103% | 105% | 104% | 110% | 109% | 100% | 90.6% | 106% | 97.2%
O=c1c2c3c(sc2n2c(-c4cc(-c5ccccc5)nn4-c4ccccc4)nnc2n1Cc1ccccc1)CCCC3 | 105% | 99% | 112% | 95% | 106% | 53.2% | 45.9% | 101% | 95.9% | 86%
O=S(=O)(Nc1cccc(Cl)c1)c1ccc(-c2cnc(C3CC3)o2)cc1 | 29.3% | 40.9% | 48.1% | 31.9% | 16.5% | 20.5% | -1.89% (active) | 38.4% | 28.4% | 0.342% (active)
O=C(NCCCNc1cc(-c2cn(-c3ccccc3)nc2-c2cccc(O)c2)ccn1)c1cccc(O)c1 | 67.3% | 86.6% | 111% | 85.3% | 69.6% | 57.2% | 53% | 53.4% | 63.8% | 80.2%
